Inconclusive results are not listed. Where a call stands in place of a potency, no number is given. Values without a mark were called inactive. Active and inactive are the calls of the source. Unless noted, calls follow the shape of the dose curve; as a rule, active = well fitted curve in the direction sought with a large enough effect; inconclusive = small, poorly fitted or top-dose-only effect, or another doubt; inactive = no such curve, though single readings can be large; an effect the other way counts as inactive or inconclusive.
Legend:
[1] = qHTS for Inhibitors of Plasmodium falciparum (DD2) proliferation (AID 504314);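 also: parasite DNA measured by SYBR Green fluorescence after red cell lysis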
Summary of the method: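 Erythrocytes infected with P. falciparum Dd2 (0.3% parasitemia, 2.5% hematocrit) exposed to compound 72 h at 37C, 5% CO2. Parasite DNA quantified by SYBR Green fluorescence after saponin/Triton lysis overnight; normalized to 0.29 uM artemisinin and DMSO.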

[2] = qHTS for Inhibitors of Plasmodium falciparum (GB4) proliferation (AID 504315); also: nearly all actives have a fitted effect of over 50% in size
Summary of the method: (§1)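 Erythrocytes infected with P. falciparum line (0.3% parasitemia, 2.5% hematocrit final) incubated with compounds 72 h at 37 °C, 5% CO2; SYBR Green lysis buffer added, fluorescence read next day. Normalized to 0.29 uM artemisinin and DMSO.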

[3] = qHTS for Inhibitors of Plasmodium falciparum (7G8) proliferation (AID 504316); also: series mostly up to about 6.7 µM; nearly all actives have a fitted effect of over 65% in size
Summary of the method: as §1

[4] = qHTS for Inhibitors of Plasmodium falciparum (HB3) proliferation (AID 504318); also: nearly all actives have a fitted effect of over 60% in size
Summary of the method: as §1

[5] = qHTS for Inhibitors of Plasmodium falciparum (CP250) proliferation (AID 504320)
Summary of the method: as §1

[6] = molecular target: Atrial natriuretic peptide receptor 1 (Homo sapiens) (UniProt P16066); test: Natriuretic polypeptide receptor (hNpr1) antagonism - Pilot CMLD screen (AID 1347052; calls by dose curve;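 also: cGMP level read as GloSensor luciferase luminescence after agonist stimulation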; also: potency is read from the fitted curve at half-maximal effect)
Atrial natriuretic peptide receptor 1 (Homo sapiens), sequence (P16066 whole entry, looked up): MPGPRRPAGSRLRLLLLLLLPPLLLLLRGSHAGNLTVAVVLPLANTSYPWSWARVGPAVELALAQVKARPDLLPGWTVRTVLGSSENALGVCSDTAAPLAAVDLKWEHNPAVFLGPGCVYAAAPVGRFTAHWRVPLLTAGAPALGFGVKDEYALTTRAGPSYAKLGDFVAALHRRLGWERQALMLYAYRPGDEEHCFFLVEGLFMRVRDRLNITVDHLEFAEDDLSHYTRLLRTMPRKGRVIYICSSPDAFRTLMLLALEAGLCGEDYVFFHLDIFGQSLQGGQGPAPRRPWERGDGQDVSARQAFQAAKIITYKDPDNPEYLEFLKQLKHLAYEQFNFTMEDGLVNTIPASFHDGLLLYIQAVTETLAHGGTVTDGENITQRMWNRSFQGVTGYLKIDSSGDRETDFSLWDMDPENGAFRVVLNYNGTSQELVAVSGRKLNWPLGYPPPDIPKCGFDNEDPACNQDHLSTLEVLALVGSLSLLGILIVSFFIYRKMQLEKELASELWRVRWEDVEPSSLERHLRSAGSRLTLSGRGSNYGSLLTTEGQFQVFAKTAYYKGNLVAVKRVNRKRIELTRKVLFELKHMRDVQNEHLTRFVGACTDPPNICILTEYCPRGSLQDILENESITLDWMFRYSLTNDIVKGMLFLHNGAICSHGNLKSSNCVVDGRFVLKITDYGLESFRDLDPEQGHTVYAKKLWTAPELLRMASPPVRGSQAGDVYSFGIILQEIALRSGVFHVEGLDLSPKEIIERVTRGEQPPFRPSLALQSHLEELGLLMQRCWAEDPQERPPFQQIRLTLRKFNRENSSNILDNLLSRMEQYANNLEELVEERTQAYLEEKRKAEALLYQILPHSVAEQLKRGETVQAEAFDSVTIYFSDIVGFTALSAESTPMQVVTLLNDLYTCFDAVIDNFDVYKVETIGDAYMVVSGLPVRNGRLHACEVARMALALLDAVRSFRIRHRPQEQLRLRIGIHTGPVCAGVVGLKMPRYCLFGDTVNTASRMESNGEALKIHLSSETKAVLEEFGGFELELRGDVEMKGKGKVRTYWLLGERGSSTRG

SMILES | Potency [1] | Potency [2] | Potency [3] | Potency [4] | Potency [5] | Potency [6] | activity, negative = inhibition [1]
COC(=O)N1C2CC3(C)CC(=O)CC1(C)C3c1ccccc12 (configuration not stated) | inactive | inactive | inactive | inactive | inactive | inactive | 
C[C@@H]1C(c2ccccc2)CC(=O)C(=O)C[C@@H]1C(=O)N1CCCC1 (some centres not stated) | inactive | inactive | inactive | inactive | inactive | inactive | 
CCN1C(=NCCCCO)NC(c2cccc(C(F)(F)F)c2)C(C(=O)OC)=C1C (configuration not stated) | inactive | inactive | inactive | inactive | inactive | inactive | 
COC1=CC2C(=O)C(C1=O)C1c3ccccc3CC21 (configuration not stated) | inactive | inactive | inactive | inactive | inactive | inactive | 
C=C(C)C(=O)OC[C@@H]1CN2[C@H](c3ccc(Br)cc3)[C@H](C)CC[C@H]2C(=O)O1 | inactive | inactive | inactive | inactive | inactive | inactive | 
CC(C)OC(=O)CC(NC(=O)OC(C)(C)C)c1ccccc1 (configuration not stated) | inactive | inactive | inactive | inactive | inactive | inactive | 
C[C@@H]1C=CCCO[C@]12C(=O)N(CC1CC1)c1ccccc12 | inactive | inactive | inactive | inactive | inactive | inactive | 
CC1(OC(=O)CCc2ccccc2)C(=O)C=C2C=C(C3CC3)OC=C2C1=O (configuration not stated) | inactive | inactive | inactive | inactive | inactive | inactive | 
COc1ccc2c(c1)O[C@H](c1ccc3c(c1)OCO3)[C@@H](OC(=O)NCCOc1ccccc1)C2=O | inactive | inactive | inactive | inactive | inactive | inactive | 
C(#C[C@@H]1C=C[C@H]2OC(c3ccccc3)OC[C@H]2O1)c1ccccc1 (some centres not stated) | inactive | inactive | inactive | inactive | inactive | inactive | 
CCN1C(=O)[C@@H]2[C@H]3[C@H](O)[C@H](O)CC(=NO[C@@H](C)c4cn([C@H](CO)Cc5ccccc5)nn4)[C@@H]3CC[C@H]2C1=O | inactive | inactive | inactive | inactive | inactive | inactive | 
C=CCN=C1N[C@@H](c2ccccc2)[C@H](C(=O)OC)[C@@H](C)N1CC | inactive | inactive | inactive | inactive | inactive | inactive | 
CCC(C)CN1C(=O)NC(c2ccccc2)C(C(=O)OC)=C1C (configuration not stated) | inactive | inactive | inactive | inactive | inactive | inactive | 
C[C@@H]1C(c2ccccc2)=Cc2[nH]c(=O)[nH]c2C[C@@H]1C(=O)N1CCCC1 | inactive | inactive | inactive | inactive | inactive | inactive | 
C=C[C@@]1(C)CCC=C2C(=O)CCC[C@H]21 | inactive | inactive | inactive | inactive | inactive | inactive | 
C=C[C@H](C)[C@](C)(O)c1ccccc1 | inactive | inactive | inactive | inactive | inactive | inactive | 
CCN1C(=O)NC(c2cccs2)C(C(=O)OC)=C1C (configuration not stated) | inactive | inactive | inactive | inactive | inactive | inactive | 
CC(C)(C)OC(=O)NCCCC1=CC2=CC(=O)C(C)(O)C(=O)C2=CO1 (configuration not stated) | inactive | inactive | inactive | inactive | inactive | inactive | 
CCCCC1=CC2=C(c3ccco3)C(=O)C(C)(OC(=O)c3ccc(OC)cc3)C(=O)C2=CN1Cc1ccc(OC)cc1 (configuration not stated) |  | inactive | inactive | inactive | inactive | inactive | 1.26% [at 1.12 µM]
O=C1[C@H]2[C@@H]3[C@@H](O)[C@H](O)CC(=NOCc4ccccc4)[C@@H]3CC[C@H]2C(=O)N1c1ccc(F)cc1F | inactive | inactive | inactive | inactive | inactive | inactive | 
C#CC1(O)C(OC)=CC2C(=O)C1C(c1ccccc1)C2C (configuration not stated) | inactive | inactive | inactive | inactive | inactive | inactive | 
CCN1C(=NCc2ccco2)N[C@@H](CCc2ccccc2)[C@H](C(=O)OC)[C@H]1C | inactive | inactive | inactive | inactive | inactive | inactive | 
C=C(C(C)=O)C(O)c1ccc([N+](=O)[O-])cc1 (configuration not stated) | inactive | inactive | inactive | inactive | inactive | 1.88 µM (active) | 
COC(=O)C1=C(C)N(CC#C[Si](C)(C)C)C(=O)N(C(C)=O)C1c1ccccc1 (configuration not stated) | inactive | inactive | inactive | inactive | inactive | inactive | 
CCCCOC(OCCCC)C(O)CSc1ccc2ccccc2c1 (configuration not stated) | inactive | inactive | inactive | inactive | inactive | inactive | 
COC(=O)CC=C1c2ccccc2[C@@H](OC)[C@@H]1C | inactive | inactive | inactive | inactive | inactive | inactive | 

SMILES | Potency [1] | Potency [2] | Potency [3] | Potency [4] | Potency [5] | Potency [6] | activity, negative = inhibition [1]
CCN1C(=O)NC(c2ccccc2)C(C(=O)OC)=C1C (configuration not stated) | inactive | inactive | inactive | inactive | inactive | inactive | 
COC(=O)CC=C[C@@H](C)[C@H](NC(=O)OCC(Cl)(Cl)Cl)c1ccccc1 | inactive | inactive | inactive | inactive | inactive | inactive | 
COc1cccc2c1[C@H](C=Cc1ccccc1)[C@@H]([C@H](O)CO)OC2 | inactive | inactive | inactive | inactive | inactive | inactive | 
C[C@@H]1C=CCCO[C@]12C(=O)N(CC1CC1)c1cccc(Br)c12 | inactive | inactive | inactive | inactive | inactive | inactive | 
C=CCN(C)C1=NC(c2ccccc2)C(C(=O)OC)=C(C)N1CCOC (configuration not stated) | inactive | inactive | inactive | inactive | inactive | inactive | 
C=CCN1C(=O)[C@]2(OCCC=C[C@H]2C)c2c(Br)cccc21 | inactive | inactive | inactive | inactive | inactive | inactive | 
COC(=O)NC(C=Cc1ccccc1)C(C(C)=O)C(=O)OC (configuration not stated) | inactive | inactive | inactive | inactive | inactive | inactive | 
CC(=O)OC[C@H]1O[C@H](C#Cc2ccccc2)C=C[C@@H]1OC(C)=O | inactive | inactive | inactive | inactive | inactive | inactive | 
COC(=O)N[C@H](CC(C)=O)c1cccs1 | inactive | inactive | inactive | inactive | inactive | inactive | 
Cc1ccc(S(=O)(=O)OC[C@@H]2CN3[C@H](c4ccc(Br)cc4)[C@H](C)CC[C@H]3C(=O)O2)cc1 | inactive | inactive | inactive | inactive | inactive | inactive | 
C=CCN1c2ccccc2[C@]23CCC(=O)N(CCOC)C2=NC(C(=O)OC)=C(C(=O)OC)[C@H]13 | inactive | inactive | inactive | inactive | inactive | inactive | 
O=C(C=Cc1ccc2c(c1)OCO2)c1ccc(F)cc1 | inactive | inactive | inactive | inactive | inactive | inactive | 
COc1ccc(C2=CC3=C(Br)C(=O)C(C)(O)C(=O)C3=CO2)cc1 (configuration not stated) | inactive | inactive | inactive | inactive | inactive | inactive | 
COC(=O)[C@H]1O[C@@H](c2c(OC)c(OC)c(C)c(OC)c2OC)[C@H](C)[C@@H](O)[C@@H]1C | inactive | inactive | inactive | inactive | inactive | inactive | 
Cc1cc2c(nc1C)CCCCN2C[C@H](C)ON=C[C@@H](C)[C@H](OCc1ccccc1)C(C)C | inactive | inactive | inactive | inactive | inactive | inactive | 
COC(=O)CC=C[C@@H](C)[C@H](OC)c1c(Br)ccc2c1OCO2 | inactive | inactive | inactive | inactive | inactive | inactive | 
O=C1[C@@H]2[C@H]3[C@H](O)[C@H](O)CC(=NOC[C@@H](O)COCc4ccco4)[C@@H]3CC[C@H]2C(=O)N1C[C@@H]1CCCO1 | inactive | inactive | inactive | inactive | inactive | inactive | 
CCOC(=O)CN1C(=O)[C@]2(OCCC=C[C@@H]2C)c2ccccc21 | inactive | inactive | inactive | inactive | inactive | inactive | 
CCN1C(=NCc2cccc(Cl)c2)N[C@@H](CCc2ccccc2)[C@H](C(=O)OC)[C@H]1C | inactive | inactive | inactive | inactive | inactive | inactive | 
O=c1n(-c2ccccc2)c(=O)n2n1CC[C@@H]1C(=NOC[C@@H](O)COCc3ccco3)[C@H]3O[C@H]3[C@@H](O)[C@H]12 | inactive | inactive | inactive | inactive | inactive | inactive | 
COCCN1C(=NCCc2cccnc2)NC(c2ccccc2)C(C(=O)OC)=C1C (configuration not stated) | inactive | inactive | inactive | inactive | inactive | inactive | 
C#CCCCON=C1C[C@@H](O)[C@H](O)[C@H]2[C@@H]3C(=O)N(c4ccc(F)cc4F)C(=O)[C@@H]3CC[C@H]12 | inactive | inactive | inactive | inactive | inactive | inactive | 
CCCCS(=O)(=O)N1CCc2nc(-c3ccccc3)c3c(c2C1)CO[C@@H](C)C3 | inactive | inactive | inactive | inactive | inactive | inactive | 
CC1(OC(=O)C2CCCC2)C(=O)C=C2C=C(C3CC3)OC=C2C1=O (configuration not stated) | inactive | inactive | inactive | inactive | inactive | inactive | 
C=CC[C@@H]1C=C[C@@H](Oc2ccc(OC)cc2)[C@H](COC(=O)c2ccc(Br)cc2)O1 | inactive | inactive | inactive | inactive | inactive | inactive | 
COC(=O)N[C@@H](CCc1ccccc1)[C@]1(C(C)=O)CCCC1=O | inactive | inactive | inactive | inactive | inactive | inactive | 
